# Bioassay records: PubChem, several laboratories
# Cardio protect – modulators protecting cardiomyocytes from myocardial damage; AID 588492; H9c2 cardiomyocytes, H2O2 injury protection, ATPLite, 2 h; hit rate 0.63% among 360,000; protection from H2O2 cell death, % at 20 µM;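 active = compounds giving at least 50% protection of heart cells from peroxide-induced death in the single-dose screen, raw or plate-pattern-corrected value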;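 note: 0% = DMSO wells with peroxide and 100% = DMSO wells without peroxide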
# ALR inh – inhibitors of human sulfhydryl oxidase ALR. purified ALR, DTT oxidation, H2O2 HRP-luminol luminescence. AID 485317. inhibition, % (test concentration not listed). P55789. hit rate 3.8% among 290,000;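 active = mean replicate inhibition above about 79%, with every replicate also reaching it, limit read from the data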
# Target sequence (P55789 whole entry, looked up): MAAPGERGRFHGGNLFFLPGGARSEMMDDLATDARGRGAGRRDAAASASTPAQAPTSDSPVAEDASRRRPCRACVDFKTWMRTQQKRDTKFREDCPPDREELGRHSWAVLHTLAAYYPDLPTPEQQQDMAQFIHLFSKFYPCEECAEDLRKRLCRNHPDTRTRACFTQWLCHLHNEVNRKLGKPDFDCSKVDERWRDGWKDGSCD
# PHOSPHO1 block – inhibitors of human PHOSPHO1 phosphatase; recombinant PHOSPHO1, absorbance phosphatase assay; inhibition, % at 13.3 µM; hit rate 1.1% among 290,000; in the data active = inhibition above about 60%
# Target sequence (Q8TCT1 whole entry, looked up): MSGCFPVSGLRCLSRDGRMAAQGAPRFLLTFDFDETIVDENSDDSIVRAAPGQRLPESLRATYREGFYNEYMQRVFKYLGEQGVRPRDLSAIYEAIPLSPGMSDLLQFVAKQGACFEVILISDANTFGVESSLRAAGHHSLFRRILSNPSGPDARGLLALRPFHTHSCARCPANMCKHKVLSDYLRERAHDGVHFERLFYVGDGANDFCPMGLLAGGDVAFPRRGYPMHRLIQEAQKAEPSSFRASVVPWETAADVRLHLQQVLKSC
# PfGluPho inh – PfG6PD (Plasmodium falciparum) enzyme inhibition. PfGluPho enzyme, NADPH resazurin-diaphorase fluorescence. inhibition, % at 20 µM. hit rate 0.78% among 350,000. AID 504690;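 active = inhibition reaching at least a set limit at 20 µM in the primary screen, cut at about 59% in these data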;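 note: 0% = DMSO wells with substrate and 100% = DMSO wells lacking glucose-6-phosphate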
# PfM18AAP inh – blocks P. falciparum M18 aspartyl aminopeptidase; inhibition, % at 7.35 µM; recombinant PfM18AAP, H-Glu-NHMec fluorogenic cleavage; hit rate 1.2% among 290,000;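 active = inhibition above the campaign mean inhibition over all tested compounds plus 3 SD, cut at about 28% in these data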;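 note: 0% = plate median of test compound wells and 100% = 2 mM ZnCl2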
# An asterisk follows results filed as active; . = no result given. An excerpt weighted towards active compounds, which were near 5.6% of everything screened.
SMILES,Cardio protect,ALR inh,PHOSPHO1 block,PfGluPho inh,PfM18AAP inh
Cc1ccn2c(=O)nc(SCC(=O)N3CCC(Cc4ccccc4)CC3)nc2c1,-2,3,.,3,.
COc1cccc2cc(-c3cc(=O)oc4ccc(OCC(C)=O)cc34)oc12,63*,0,31,3,-8
NC(=S)Cc1ccc(Cl)cc1Cl,-3,2,17,0,-6
Cc1ccc2nc(SCC(=O)N/N=C/c3ccc(C(=O)O)cc3)cc(C)c2c1,-1,98*,56,-5,7
O=C(O)c1cc(N/N=C/c2ccc(-c3ccc(F)cc3)o2)ccc1Cl,-3,98*,27,-5,-7
CCC(=O)NCc1csc(-c2cccs2)n1,-2,94*,12,-12,-10
CCN(c1ccc(NC(=O)COC(=O)/C=C/c2ccco2)cc1)C(C)C,-3,99*,.,4,.
COc1cc(-c2nc3ccccn3c2/N=C/c2ccccc2)ccc1O,1,84*,5,4,8
O=c1cc(CSc2nc3ccccc3c(=O)[nH]2)c2ccc(O)cc2o1,94*,.,60*,-20,2
Cc1ccc(NNC(=O)c2ccno2)cc1C,-13,98*,21,16,20
CCOc1ccc(NCc2cccn2-c2nnc(N3CCC(C(=O)NCCCN4CCCCC4C)CC3)s2)cc1 (stereo unspecified),-6,99*,32,18,9
O=C(CN1CCN(Cc2ccccc2)CC1)NNC(=O)c1ccccc1,-3,.,.,-1,.
S=C(NCc1ccc(Cl)cc1)Nc1ccc(Cl)cc1Cl,-12,.,2,-5,3
Cc1ccc(-c2nc(C)sc2CC(=O)Nc2nnc(C)s2)cc1,5,98*,16,7,1
O=C1CC(SCc2nc3ccccc3[nH]2)C(=O)N1c1ccc(F)cc1 (stereo unspecified),8,32,29,13,0
CC(C)c1ccc2c(c1)C(=O)NC(C)(C)C2,-2,92*,6,17,-7
CCNC(=O)c1cc2c(=O)n3cccc(C)c3nc2n(Cc2ccc(C)cc2)c1=N,20,-6,7,49,5
COc1ccccc1/C=C/C=N/n1c(-c2n[nH]c3c2CCC3)n[nH]c1=S,-5,5,23,32,8
O=C(NN1C(=O)/C(=C/c2cccc(O)c2)SC1=S)c1ccccc1O,-2,99*,22,-42,10
N#Cc1ccc(CSc2nnc(NC(=O)c3ccc(=O)[nH]c3)s2)cc1,4,92*,24,4,7
C=CCn1c(SCc2csc(-c3ccc(Cl)cc3)n2)nnc1-c1ccccc1OC,-13,81*,-26,10,2
CC[n+]1c(/C=C2\C=C(C)CC(C)C2)sc2ccccc21 (stereo unspecified),-32,-5,102*,49,27
CCn1c(SCC(=O)NC2CCCC2)nnc1C(C)NC(=O)c1ccccc1Br (stereo unspecified),1,-1,46,-10,7
Cc1ccsc1CN(C)C(=O)c1ccc(Oc2ccccc2)cc1,-5,-5,-14,-8,3
CC(=O)Nc1sc(N/N=C\c2ccc(O)cc2)nc1-c1cccs1,8,91*,-42,21,17
SMILES,Cardio protect,ALR inh,PHOSPHO1 block,PfGluPho inh,PfM18AAP inh
O=S(=O)(Nc1ccc(N2CCOCC2)cc1)c1ccc(Cl)s1,0,98*,-9,-4,20
O=C(Nc1ccccc1)c1ccc(=O)n(Cc2ccc(F)c(F)c2)c1,3,-2,65*,2,3
CC(C)C(=O)N1CCN(c2ccccc2N)CC1,11,99*,-4,1,-8
Cc1ccc(S(=O)(=O)Nc2ccccc2-c2ccccc2NS(=O)(=O)c2ccc(C)cc2)cc1,-23,2,27,-10,7
CC1(C(=O)NS(=O)(=O)C2CC2)CCN(C(=O)COc2ccc(Cl)cc2Cl)C1 (stereo unspecified),-1,.,.,.,.
O=C(Nc1ccccc1)/C(=C\c1ccncc1)NC(=O)c1ccccc1,2,.,20,-9,2
COc1ccc(N2CCN(CCNC(=O)CCS(=O)(=O)c3cccc4nsnc34)CC2)cc1,.,94*,-18,.,-3
Cc1ccc(F)cc1NC(=O)CSc1n[nH]c(N)n1,2,-7,.,8,.
Cc1cc(O)ccc1Nc1nc(-c2cccnc2)cs1,-12,72,29,22,19
CCC(C)NC(=O)C1c2ccccc2C(=O)N1Cc1ccccc1OC (stereo unspecified),-2,0,-26,-17,0
CC(C)(C)OC(=O)C[C@H]1C/C=C\C[C@H](CC(=O)N[C@H](CO)Cc2ccccc2)C(=O)N[C@H](Cc2ccccc2)COC1=O,58*,-4,.,-4,.
COc1ccccc1S(=O)(=O)Cc1ccc(C(=O)N2CCN(c3ccc(C)cc3)C(C)C2)o1 (stereo unspecified),18,73,46,-5,-6
Cc1nc2sc(C(N)=O)c(N)c2c2c1CCCC2,-1,-3,-122,24,-1
O=C(CSC1=NCCS1)Nc1nc2c(s1)CCCC2,4,99*,-1,-4,-21
CCOC(=O)CC(=O)CSc1ccc2nnc(-c3ccc(C)cc3)n2n1,11,.,68*,-3,2
COc1cccc(-c2cnc3c(NC(C)=O)cc(-c4cccc(NS(C)(=O)=O)c4)cn23)c1,63*,.,.,.,.
Cc1cc(N2C(=O)C(O)=C(C(=O)c3ccc(C)o3)C2c2cccc(Cl)c2)no1 (stereo unspecified),-1,.,.,-22,.
CC(=O)Nc1c(O)c2ccccc2[nH]c1=O,-1,2,20,-1,24
COc1ccc(S(=O)(=O)N(C)C)cc1NC(=O)c1ccc2c(c1)NC(=O)C(C)S2 (stereo unspecified),10,1,.,-2,.
O=C(O)c1ccc(/C=C2\SC(=S)N(Nc3ccccc3)C2=O)cc1,8,61,28,-4,12
COc1ccc(C(C[N+](=O)[O-])c2c(C)[nH]n(-c3ccccc3)c2=O)cc1 (stereo unspecified),5,-42,28,16,45*
COC(=O)c1[nH]c2cc(OC)c(OC)cc2c1/C=N/Nc1ccccc1,75*,56,-135,34,1
COc1ccc(S(=O)(=O)N2CC(C)N(C(=O)N(C)C)C2C(C)C)cc1 (stereo unspecified),-2,-4,24,9,-2
O=[N+]([O-])c1cccc(S(=O)(=O)N/N=C\c2ccc3c(c2)OCO3)c1,-3,27,43,4,-2
COc1ccccc1-c1cc2nc(-c3ccccc3)cc(N3CCN(C(=O)c4ccoc4)CC3)n2n1,50*,.,.,8,.
SMILES,Cardio protect,ALR inh,PHOSPHO1 block,PfGluPho inh,PfM18AAP inh
CCCCc1nnc(NC(=O)CSc2nc(=O)cc(N)n2-c2cccc(C)c2)s1,3,98*,26,-14,3
Cc1ccc(S(=O)(=O)N2CCOCC2)cc1C(=O)NC(C)CCc1ccccc1 (stereo unspecified),7,-8,.,8,.
CCCS(=O)(=O)NC(=O)C1(C)CCCN(C(=O)c2c(-c3ccccc3)noc2C)C1 (stereo unspecified),-4,.,.,.,.
Cc1ccc(C2C3=C(CC(C)(C)CC3=O)N=C3c4ccccc4C(=O)C32)cc1 (stereo unspecified),18,2,-9,51,5
O=[N+]([O-])c1cccnc1N1CCOCC1,5,-27,-3,6,1
S=C(Nc1cccnc1)NC1CCCCCCC1,-2,7,-15,17,11
CCCCC(=O)N(C)c1c(CC)nc2c(OCC(=O)C(C)(C)C)cccn12,5,.,.,.,.
